ZTA DNA inh = ZTA (EBV) inhibition in EBNA-1 counter-screen | P03206 | ZTA-DNA binding, fluorescence polarization | inhibition, % at 11 µM | 0.15% of 320,000 active | AID 2234; in the data active = inhibition above about 33%
Target sequence (P03206 whole entry, looked up): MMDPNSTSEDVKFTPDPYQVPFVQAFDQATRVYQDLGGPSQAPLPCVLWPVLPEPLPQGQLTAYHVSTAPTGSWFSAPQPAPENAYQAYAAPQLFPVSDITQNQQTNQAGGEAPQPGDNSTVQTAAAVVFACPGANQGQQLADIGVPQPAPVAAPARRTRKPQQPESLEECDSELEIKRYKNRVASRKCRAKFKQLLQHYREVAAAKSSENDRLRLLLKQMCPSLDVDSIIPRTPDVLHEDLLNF
p47phox inh = inhibitors of human p47phox binding; P14598; p47phox/p22phox peptide binding, fluorescence polarization, 2 h; inhibition, % at 24.7 µM; 0.53% of 220,000 active;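 active = inhibition above about 30%, limit read from the data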;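 also: 0% = p47phox with labelled peptide and 100% = labelled peptide alone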
Target sequence (P14598 whole entry, looked up): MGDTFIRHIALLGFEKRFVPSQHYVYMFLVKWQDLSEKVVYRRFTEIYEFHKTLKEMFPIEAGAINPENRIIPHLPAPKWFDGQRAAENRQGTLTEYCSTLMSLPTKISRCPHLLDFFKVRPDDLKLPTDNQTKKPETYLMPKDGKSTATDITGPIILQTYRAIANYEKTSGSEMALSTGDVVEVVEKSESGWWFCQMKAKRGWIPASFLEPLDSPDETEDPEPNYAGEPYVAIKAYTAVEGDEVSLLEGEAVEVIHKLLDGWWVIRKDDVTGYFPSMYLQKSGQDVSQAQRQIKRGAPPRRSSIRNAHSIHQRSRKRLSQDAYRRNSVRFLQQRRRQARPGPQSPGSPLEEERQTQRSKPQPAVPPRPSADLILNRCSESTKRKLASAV
EBNA-1 inh = blocks EBNA-1 binding to DNA. EBNA-1 DNA binding, fluorescence polarization. inhibition, % at 14.8 µM. 0.34% of 300,000 active. AID 1950; in the data active = inhibition above about 28%
PG9 binder = binds the HIV-1 gp120 antibody PG9 | 0.43% of 360,000 active | inhibition, % at 6.7 µM | AID 624416 | TR-FRET gp120-PG9 antibody binding; in the data active = inhibition above about 8.5%
Rev-erbA mod = Rev-erb alpha (human) modulation; P20393; Rev-erbα–FITC-DNA binding, fluorescence polarization, 90 min; activity, % at 10 µM; 0.79% of 370,000 active; AID 1259318;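 active = activity above about 14%, limit read from the data; passing the limit was not always enough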;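 also: 0% = DMSO wells with 35 nM protein and 100% = DMSO wells with 750 nM protein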
aDG glyco up = increases alpha dystroglycan glycosylation. 0.22% of 360,000 active. activation, % at 10 µM. Pro5-aDG cells, alpha-DG glycosylation AlphaScreen (IIH6); 0% Pro5, 100% B10-LARGE cell signal;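 active = activation of at least 8% versus controls, or a plate z-score of at least 8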;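 also: Pro5 are CHO cells carrying HIG-tagged alpha-DG that lacks glycosylation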
PG9 bind confirm = confirmation of small molecules binding HIV-1 gp120 antibody PG9; shares compounds with PG9 binder; TR-FRET PG9 antibody binding, biochemical; inhibition, % at 6.7 µM; 90% of 1,500 active; AID 651571; in the data active = inhibition above about 9%
PGV04 Ab binding = counter-screen for PG9 binders: binding control antibody PGV04 | shares compounds with PG9 binder | TR-FRET PGV04 antibody-gp120 binding, biochemical | inhibition, % at 6.7 µM | 95% of 1,500 active; in the data active = inhibition above about 9.5%
NR1D1 mod conf = Rev-erb alpha (human) modulation, hit confirmation; 61% of 3,000 active; shares compounds with Rev-erbA mod; activation, % at 25 µM; Rev-erb alpha FITC-DNA binding, fluorescence polarization, 90 min;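 active = activation at or above a set limit, or at least 3 SD above the negative control mean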;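 also: 0% = 35 nM protein with DMSO and 100% = 750 nM protein high control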
RORg DNA counter = counter-screen for Rev-erb alpha modulators: RORgamma DNA binding | purified RORgamma protein-FITC-DNA binding, fluorescence polarization | 8% of 910 active | IC50, µM | shares compounds with Rev-erbA mod;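 active = Compounds whose fitted half-maximal concentration for disrupting protein-DNA binding is below 10 micromolar; the record names Rev-erb in its text, so the target is in doubt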
* = called active by the depositor; i = inactive; . = not tested or not shown. The list is not random: actives were taken first. Their share in the collection is about 1.9%.

SMILES	ZTA DNA inh	p47phox inh	EBNA-1 inh	PG9 binder	Rev-erbA mod	aDG glyco up	PG9 bind confirm	PGV04 Ab binding	NR1D1 mod conf	others
CCOc1ccc(NC(=O)COC(=O)c2ccc3c(c2)OCCO3)cc1	-3	.	.	54*	4	0	48*	60*	.
O=C(Nc1ccc(S(=O)(=O)Nc2nccs2)cc1)c1ccc(F)cc1	1	.	9	-2	1	0	.	.	.
CN1CCCC2(CCCN(Cc3nc(Cc4cccc(C(F)(F)F)c4)no3)C2)C1 (stereo not given)	10	-1	5	0	-1	2	.	.	.
COc1ccccc1NC(=O)c1sc2ncn(Cc3cccc4ccccc34)c(=O)c2c1C	22	-110	-2	13*	117*	0	11*	24*	49*	RORg DNA counter=i
C[C@H]1[C@@H](OC(=O)N2CCN(c3ccccc3)CC2)CC[C@@]23CCCN2C(=O)CCC[C@@H]13	.	.	.	.	-3	.	.	.	.
CCOC(=O)c1[nH]c2ccccc2c1NC(=O)c1ccc(S(=O)(=O)N(C)C)cc1	9	-8	3	0	-3	0	.	.	.
COc1ccccc1NC(=O)COC(=O)c1ccc2c(c1)OCCO2	4	.	.	11*	22*	0	6	10*	32*	RORg DNA counter=>40
Cc1nc(NC(=O)CSc2ccc(-c3nc4ccccc4[nH]3)cn2)sc1C	5	-27	26	3	-2	1	.	.	.
CC(C)COC(=O)N(C)C[C@@H]1OCc2cnnn2CCCC(=O)N([C@@H](C)CO)C[C@@H]1C	.	.	.	1	-1	0	.	.	.
COc1ccc(C(=O)c2c(-c3ccc(OC)cc3)oc3ccc(-c4cc(OC)c(OC)c(OC)c4)cc23)cc1	-1	.	17	1	13	-1	.	.	.
CCc1nc(SCC(=O)Nc2nnc(CC)s2)c2c(C)c(C)sc2n1	-5	-10	-4	1	3	0	.	.	.
COc1ccc(CCn2c(S)nc3ccccc3c2=O)cc1	-11	.	-15	24*	37*	0	42*	50*	8
Cc1ccc(NC(=O)CCn2cnc3ccccc3c2=O)cc1Cl	7	-6	17	13*	9	0	18*	23*	.
CC(CC(=O)Nc1ccc2c(c1)c(=O)n(C)n2-c1ccc2ccccc2c1)C(F)(F)F (stereo not given)	.	.	.	24*	20*	0	17*	24*	22*
CCOc1ccc(NC(=O)Nc2nc3ccc(S(C)(=O)=O)cc3s2)cc1	.	.	.	14*	10	0	19*	22*	.
Nc1c(S(=O)(=O)c2cccc(Cl)c2)c2nc3ccccc3nc2n1CCN1CCOCC1	-7	-18	-11	11*	32*	0	3	4	4
Cc1cc(C(=O)COC(=O)c2ccccc2O)c(C)n1CC1CCCO1 (stereo not given)	-7	.	.	-2	3	1	.	.	.
CCCCc1cc(=O)oc2c(C)c(OCC(=O)NCc3ccccn3)ccc12	-17	.	-4	0	-5	0	.	.	.
COc1ccc(C(=O)COC(=O)CNC(=O)c2ccc(Cl)cc2Cl)c(OC)c1	7	.	-11	0	-1	0	.	.	.
CC(C)(C)OC(=O)NCc1ccccc1/C=C/S(=O)(=O)NCCc1ccccc1	.	.	.	.	-5	.	.	.	.
O=C(Nc1cc(Cl)ccc1-n1cncn1)c1ccccc1OC(F)F	.	.	.	0	-4	0	.	.	.
Cc1cc(NC(=O)c2ccccc2)nc2c1c(=O)oc1ccccc12	-10	-25	-2	-2	12	0	.	.	.
COc1ccc(C)c2sc(=NC(=O)c3ccccc3)n(C)c12	15	45*	0	12*	58*	0	8	10*	2
COc1ccc(NC(=O)CSc2nnc(-c3cccs3)n2-c2ccccc2)cc1	5	1	8	22*	25*	2	33*	57*	21*
O=C(C1CCCN1S(=O)(=O)c1ccc(Br)s1)N1CCc2ccccc2C1 (stereo not given)	.	.	.	.	2	.	.	.	.
SMILES	ZTA DNA inh	p47phox inh	EBNA-1 inh	PG9 binder	Rev-erbA mod	aDG glyco up	PG9 bind confirm	PGV04 Ab binding	NR1D1 mod conf	others
c1ccc2cc3[nH]c(CNc4nc(N5CCOCC5)nc5c4ncn5-c4ccsc4)nc3cc2c1	.	.	.	.	0	.	.	.	.
CCOC(=O)c1cnc2cc(-c3ccc(Br)cc3)nn2c1C	-9	.	-7	9.4*	18*	0	6	7	10
CCOC(=O)c1cccc2c(=O)c(C(=O)c3ccc(Cl)cc3)c(C(=O)OC)[nH]c12	-3	-8	-2	21*	50*	0	11*	19*	37*	RORg DNA counter=>40
Cc1ccc(S(=O)(=O)N2CCC(C(=O)Nc3nnc(-c4ccc(F)cc4)s3)CC2)cc1	-4	-2	4	-2	14	0	.	.	.
CC1=NN(c2ccccc2)C(=O)/C1=C/N(C)C	28	-8	6	1	1	0	.	.	.
CCOc1ccccc1CNC(=O)C1CCN(c2nnc(C)c3c(C)n(-c4ccc(C)cc4)nc23)CC1	1	.	10	9.3*	44*	2	12*	33*	34*	RORg DNA counter=>40
Cc1c(N=C2N=C(NC(=O)NC(C)(C)C)c3ccccc32)c(=O)n(-c2ccccc2)n1C	-6	-5	-8	-4	0	0	.	.	.
COc1ccc(NS(=O)(=O)c2cccc3cccnc23)cc1	-12	-6	4	-2	4	0	.	.	.
CCCC1=Nc2cc(C(=O)NCCCN3CCN(C)CC3)ccc2Sc2ccccc21	3	.	10	1	-4	4	.	.	.
CCOC(=O)[C@]12CCCCC/C=C\1N(Cc1ccc(OC)cc1)C(=O)[C@H]2CC(=O)NCCCOC	.	.	.	.	3	.	.	.	.
O=C(C1=C(O)C(=O)N(c2ncccn2)C1c1ccc(Cl)cc1)c1ccco1 (stereo not given)	-1	-9	3	8	-4	0	.	.	.
CCN(CC)S(=O)(=O)c1cccc(C(=O)N[C@H](C(=O)NCc2ccccc2F)C(C)C)c1	11	-15	-8	1	4	0	.	.	.
Cc1cccc(C)c1NC(=O)COC(=O)COc1ccc2c(C)cc(=O)oc2c1	-20	-6	-15	0	-2	0	.	.	.
CCC(=O)c1cn(CC(=O)Nc2cc(C)ccc2C)c2ccccc12	-6	.	0	19*	32*	0	16*	22*	21*
CC(=O)NCCNc1nc2c(-c3cccc(C(F)(F)F)c3)nnn2c2ccccc12	26	.	13	25*	69*	0	15*	57*	3
COc1ccccc1CNC(=O)COC(=O)c1cccnc1SCC(=O)NCc1ccccc1OC	2	-61	-7	19*	47*	0	29*	43*	31*	RORg DNA counter=>40
Cc1sc2ncnc(N3CCC(C(=O)Nc4ccccc4C(C)(C)C)CC3)c2c1C	-1	.	3	13*	3	1	17*	21*	.
